In ChEMBL document CHEMBL2218924, “A broad activity screen in support of a chemogenomic map for kinase signalling research and drug discovery” (Biochem J, 2013):

Biological target: Tyrosine-protein kinase JAK2 (Homo sapiens) (UniProt O60674)
Settings: at 1 µM

Chain of Tyrosine-protein kinase JAK2 (Homo sapiens) (O60674 whole entry): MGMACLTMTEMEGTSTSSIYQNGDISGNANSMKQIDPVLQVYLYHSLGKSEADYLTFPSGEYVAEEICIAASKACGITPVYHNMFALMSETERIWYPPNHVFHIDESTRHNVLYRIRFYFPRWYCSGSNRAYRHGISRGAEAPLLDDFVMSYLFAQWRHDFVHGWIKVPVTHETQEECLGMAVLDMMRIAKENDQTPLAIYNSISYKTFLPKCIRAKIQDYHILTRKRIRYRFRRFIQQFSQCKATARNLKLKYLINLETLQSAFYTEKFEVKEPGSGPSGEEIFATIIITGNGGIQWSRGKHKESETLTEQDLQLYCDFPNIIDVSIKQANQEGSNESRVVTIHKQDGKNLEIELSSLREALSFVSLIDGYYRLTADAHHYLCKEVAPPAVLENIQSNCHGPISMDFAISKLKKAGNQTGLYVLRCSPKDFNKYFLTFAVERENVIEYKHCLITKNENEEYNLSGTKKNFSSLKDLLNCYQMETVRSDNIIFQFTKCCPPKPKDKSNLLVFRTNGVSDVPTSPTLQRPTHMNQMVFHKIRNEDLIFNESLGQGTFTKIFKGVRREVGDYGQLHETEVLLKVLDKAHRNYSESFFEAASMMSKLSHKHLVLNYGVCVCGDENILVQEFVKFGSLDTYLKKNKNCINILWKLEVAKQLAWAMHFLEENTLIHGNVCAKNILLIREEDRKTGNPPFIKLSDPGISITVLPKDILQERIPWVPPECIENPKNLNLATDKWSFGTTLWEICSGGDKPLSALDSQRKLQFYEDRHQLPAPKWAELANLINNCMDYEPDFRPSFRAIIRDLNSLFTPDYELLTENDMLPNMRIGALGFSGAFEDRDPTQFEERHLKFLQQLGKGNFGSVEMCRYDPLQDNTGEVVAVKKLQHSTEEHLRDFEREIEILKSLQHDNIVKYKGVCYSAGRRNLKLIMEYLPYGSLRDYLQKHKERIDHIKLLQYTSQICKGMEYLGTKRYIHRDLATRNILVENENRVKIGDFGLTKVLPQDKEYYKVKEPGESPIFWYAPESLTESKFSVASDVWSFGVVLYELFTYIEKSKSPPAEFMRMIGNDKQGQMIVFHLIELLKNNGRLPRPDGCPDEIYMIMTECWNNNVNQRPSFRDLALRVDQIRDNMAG

Structure (SMILES) | residual activity [%]
COc1ccc(Cl)cc1NC(=O)Nc1cc(C)nc2ccccc12 | 124
O=C1NC(=O)C(c2cn(CCCn3ccnc3)c3ccccc23)=C1Nc1ccccc1 | 103
O=C(c1ccccc1)c1ccc(N2CCOCC2)cc1O | 92
O=C(O)/C=C/c1cc(Br)c(Br)c(Br)c1Br | 87
Nc1n[nH]c2nc3ccccc3nc12 | 98
O=C(Nc1ccc(Cl)cc1)c1ccccc1NCc1ccncc1 | 129
O=C1Cc2c([nH]c3ccc(Br)cc23)-c2ccccc2N1 | 100
O=C1Nc2ccc(Cl)cc2/C1=C/c1cc(Cl)c(O)c(Cl)c1 | 98
Fc1ccc(-c2nc3n(c2-c2ccncc2)CCS3)cc1 | 99

Biological target: Tyrosine-protein kinase JAK2 (Homo sapiens) (UniProt O60674)
Settings: at 10 µM

Structure (SMILES) | residual activity [%]
COc1ccc(Cl)cc1NC(=O)Nc1cc(C)nc2ccccc12 | 155
O=C1NC(=O)C(c2cn(CCCn3ccnc3)c3ccccc23)=C1Nc1ccccc1 | 39
O=C(c1ccccc1)c1ccc(N2CCOCC2)cc1O | 99
O=C(O)/C=C/c1cc(Br)c(Br)c(Br)c1Br | 58
O=C1NC(=O)C(c2c[nH]c3ccccc23)=C1c1c[nH]c2ccccc12 | 33
Nc1n[nH]c2nc3ccccc3nc12 | 91
O=C1Cc2c([nH]c3ccc([N+](=O)[O-])cc23)-c2ccccc2N1 | 106
O=C(Nc1ccc(Cl)cc1)c1ccccc1NCc1ccncc1 | 74
O=C1Cc2c([nH]c3ccc(Br)cc23)-c2ccccc2N1 | 71
O=C1Nc2ccc(Cl)cc2/C1=C/c1cc(Cl)c(O)c(Cl)c1 | 69
N#Cc1c(NC(=O)c2cccc3ccccc23)sc2c1CCCC2 | 92
Fc1ccc(-c2nc3n(c2-c2ccncc2)CCS3)cc1 | 100

Biological target: T1, Tyrosine-protein kinase JAK3 (Homo sapiens) (UniProt P52333)
T1 sequence (whole entry): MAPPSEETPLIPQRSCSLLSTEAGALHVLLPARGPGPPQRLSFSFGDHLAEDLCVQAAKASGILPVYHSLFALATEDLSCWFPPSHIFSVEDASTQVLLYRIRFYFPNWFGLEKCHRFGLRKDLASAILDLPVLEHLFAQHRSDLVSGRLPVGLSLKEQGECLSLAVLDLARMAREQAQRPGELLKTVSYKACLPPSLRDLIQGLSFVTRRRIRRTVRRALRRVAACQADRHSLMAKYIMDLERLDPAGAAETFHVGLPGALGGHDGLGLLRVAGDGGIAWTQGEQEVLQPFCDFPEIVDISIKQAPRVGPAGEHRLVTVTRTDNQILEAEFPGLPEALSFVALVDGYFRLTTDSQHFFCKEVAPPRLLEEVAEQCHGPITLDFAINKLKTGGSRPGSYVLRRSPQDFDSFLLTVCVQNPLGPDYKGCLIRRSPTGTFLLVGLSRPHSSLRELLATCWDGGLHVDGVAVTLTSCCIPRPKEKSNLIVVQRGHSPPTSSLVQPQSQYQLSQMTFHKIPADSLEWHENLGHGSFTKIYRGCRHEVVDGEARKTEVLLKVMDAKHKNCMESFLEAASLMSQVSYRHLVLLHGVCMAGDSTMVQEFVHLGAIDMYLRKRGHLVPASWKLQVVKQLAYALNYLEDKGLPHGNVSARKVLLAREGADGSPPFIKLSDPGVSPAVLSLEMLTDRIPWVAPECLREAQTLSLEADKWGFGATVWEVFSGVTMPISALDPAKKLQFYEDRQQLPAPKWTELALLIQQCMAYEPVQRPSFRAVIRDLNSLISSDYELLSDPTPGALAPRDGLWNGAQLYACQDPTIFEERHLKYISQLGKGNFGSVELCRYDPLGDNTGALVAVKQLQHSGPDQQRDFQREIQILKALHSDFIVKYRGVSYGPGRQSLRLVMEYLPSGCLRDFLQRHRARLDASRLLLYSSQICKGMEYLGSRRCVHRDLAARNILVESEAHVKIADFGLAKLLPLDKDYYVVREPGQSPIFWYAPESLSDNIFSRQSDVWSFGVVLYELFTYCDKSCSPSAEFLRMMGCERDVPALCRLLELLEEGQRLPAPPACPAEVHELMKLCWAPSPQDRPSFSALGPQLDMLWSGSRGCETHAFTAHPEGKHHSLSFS
Settings: at 1 µM

Structure (SMILES) | residual activity [%]
O=C1NC(=O)C(c2cn(CCCn3ccnc3)c3ccccc23)=C1Nc1ccccc1 | 15
O=C1C(Cl)=C(N2C(=O)CCC2=O)C(=O)c2ccccc21 | 100
O=C(c1ccccc1)c1ccc(N2CCOCC2)cc1O | 91
O=C(O)/C=C/c1cc(Br)c(Br)c(Br)c1Br | 102
NCCNc1ncc(C(N)=O)c(Nc2cccc(C(F)(F)F)c2)n1 | 116
N#C/C(=C1/Nc2ccccc2S1)c1ccnc(NCCc2cccnc2)n1 | 95
O=C1NC(=O)C(c2c[nH]c3ccccc23)=C1c1c[nH]c2ccccc12 | 43
COc1cc2nccc(Oc3ccc(NC(=O)Nc4cc(C)on4)c(Cl)c3)c2cc1OC | 100
CC(C)N(CCC(=O)c1ccc2ccccc2c1)Cc1ccccc1 | 78
O=C1Cc2c([nH]c3ccc([N+](=O)[O-])cc23)-c2ccccc2N1 | 101
O=C1Nc2ccc(Cl)cc2/C1=C/c1cc(Cl)c(O)c(Cl)c1 | 75
Nc1nccc(-c2c(-c3ccc(F)cc3)ncn2C2CCNCC2)n1 | 120

Biological target: T1, Tyrosine-protein kinase JAK3 (Homo sapiens)
Settings: at 10 µM

Structure (SMILES) | residual activity [%]
COc1ccc(Cl)cc1NC(=O)Nc1cc(C)nc2ccccc12 | 145
O=C1NC(=O)C(c2cn(CCCn3ccnc3)c3ccccc23)=C1Nc1ccccc1 | 2
O=C1C(Cl)=C(N2C(=O)CCC2=O)C(=O)c2ccccc21 | 89
O=C(c1ccccc1)c1ccc(N2CCOCC2)cc1O | 82
O=C(O)/C=C/c1cc(Br)c(Br)c(Br)c1Br | 34
NCCNc1ncc(C(N)=O)c(Nc2cccc(C(F)(F)F)c2)n1 | 106
O=C1Nc2ccccc2/C1=C\c1c(Cl)[nH]c2ccccc12 | 85
N#C/C(=C1/Nc2ccccc2S1)c1ccnc(NCCc2cccnc2)n1 | 48
CN([C@@H](Cc1ccc(OS(=O)(=O)c2cccc3cnccc23)cc1)C(=O)N1CCN(c2ccccc2)CC1)S(=O)(=O)c1cccc2cnccc12 | 83
O=C1NC(=O)C(c2c[nH]c3ccccc23)=C1c1c[nH]c2ccccc12 | 6
COc1cc2nccc(Oc3ccc(NC(=O)Nc4cc(C)on4)c(Cl)c3)c2cc1OC | 48
CC(C)N(CCC(=O)c1ccc2ccccc2c1)Cc1ccccc1 | 45
COc1ccc(-c2cnc3c(-c4ccsc4)cnn3c2)cc1 | 92
O=C1Cc2c([nH]c3ccc([N+](=O)[O-])cc23)-c2ccccc2N1 | 101
O=C1Cc2c([nH]c3ccc(Br)cc23)-c2ccccc2N1 | 71
CC(C)[C@H](CO)Nc1nc(Nc2cc(N)cc(Cl)c2)c2ncn(C(C)C)c2n1 | 87
O=C(NC(NC(=S)Nc1ccc(F)c([N+](=O)[O-])c1)C(Cl)(Cl)Cl)C(c1ccccc1)c1ccccc1 (centres undefined) | 78
O=C1Nc2ccc(Cl)cc2/C1=C/c1cc(Cl)c(O)c(Cl)c1 | 28
Nc1nccc(-c2c(-c3ccc(F)cc3)ncn2C2CCNCC2)n1 | 118

Biological target: Mitogen-activated protein kinase 8 (Homo sapiens) (UniProt P45983)
Sequence (P45983 whole entry): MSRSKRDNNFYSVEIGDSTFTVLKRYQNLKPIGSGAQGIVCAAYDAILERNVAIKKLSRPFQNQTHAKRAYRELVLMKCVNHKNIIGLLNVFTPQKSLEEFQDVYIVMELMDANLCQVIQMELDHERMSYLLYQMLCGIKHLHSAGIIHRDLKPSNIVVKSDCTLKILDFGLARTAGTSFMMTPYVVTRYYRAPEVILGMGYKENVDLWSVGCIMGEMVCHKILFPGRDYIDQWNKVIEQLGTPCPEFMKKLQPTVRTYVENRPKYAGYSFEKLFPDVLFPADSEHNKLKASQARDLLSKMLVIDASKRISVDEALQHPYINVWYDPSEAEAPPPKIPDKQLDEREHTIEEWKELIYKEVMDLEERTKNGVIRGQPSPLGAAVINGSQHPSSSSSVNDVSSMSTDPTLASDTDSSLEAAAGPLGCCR
Settings: at 1 µM

Structure (SMILES) | residual activity [%]
O=C1NC(=O)C(c2cn(CCCn3ccnc3)c3ccccc23)=C1Nc1ccccc1 | 109
O=C1C(Cl)=C(N2C(=O)CCC2=O)C(=O)c2ccccc21 | 96
O=C(c1ccccc1)c1ccc(N2CCOCC2)cc1O | 116
O=C(O)/C=C/c1cc(Br)c(Br)c(Br)c1Br | 108
CCOc1nc(NC(=O)Cc2cc(OC)ccc2OC)cc(N)c1C#N | -16
N#C/C(=C1/Nc2ccccc2S1)c1ccnc(NCCc2cccnc2)n1 | 67
COc1cc2nccc(Oc3ccc(NC(=O)Nc4cc(C)on4)c(Cl)c3)c2cc1OC | 120
NC(=O)c1ccc(-c2nc(-c3ccc4c(c3)OCCO4)c(-c3ccccn3)[nH]2)cc1 | 117
O=C1Cc2c([nH]c3ccc([N+](=O)[O-])cc23)-c2ccccc2N1 | 109
O=C(Nc1ccc(Cl)cc1)c1ccccc1NCc1ccncc1 | 120
O=C1Cc2c([nH]c3ccc(Br)cc23)-c2ccccc2N1 | 95
O=C1Nc2ccc(Cl)cc2/C1=C/c1cc(Cl)c(O)c(Cl)c1 | 95
